Screening data deposited in PubChem BioAssay by The Scripps Research Institute Molecular Screening Center.
The list is not random: actives were taken first. Their share in the collection is about 2.3%.
PAD4 inh: blocks human protein arginine deiminase 4 | Q9UM07 | recombinant PAD4, RCA probe fluorescence polarization | inhibition, % at 6.36 µM | 330,000 tested, 0.41% active | AID 485272;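 active = percent inhibition above a cutoff equal to the mean of all tested compounds plus 3 SD, cut at about 15% in these data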;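 note: 0% = PAD4 with RCA probe and DMSO and 100% = probe without PAD4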
PME-1 inh: blocks human protein phosphatase methylesterase 1; 320,000 tested, 0.53% active; recombinant PME-1, FP-Rh probe fluorescence polarization; inhibition, % at 5.9 µM; AID 2130;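 active = inhibition above the campaign mean of all compounds plus 3 SD, cut at about 26% in these data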;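 note: competitive labeling of PME-1 active site by serine hydrolase directed probe; 0% = PME-1 with DMSO and 100% = wells lacking PME-1 enzyme; inhibitors block probe labeling so polarization falls and inhibition rises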
Target sequence (Q9Y570 whole entry, looked up): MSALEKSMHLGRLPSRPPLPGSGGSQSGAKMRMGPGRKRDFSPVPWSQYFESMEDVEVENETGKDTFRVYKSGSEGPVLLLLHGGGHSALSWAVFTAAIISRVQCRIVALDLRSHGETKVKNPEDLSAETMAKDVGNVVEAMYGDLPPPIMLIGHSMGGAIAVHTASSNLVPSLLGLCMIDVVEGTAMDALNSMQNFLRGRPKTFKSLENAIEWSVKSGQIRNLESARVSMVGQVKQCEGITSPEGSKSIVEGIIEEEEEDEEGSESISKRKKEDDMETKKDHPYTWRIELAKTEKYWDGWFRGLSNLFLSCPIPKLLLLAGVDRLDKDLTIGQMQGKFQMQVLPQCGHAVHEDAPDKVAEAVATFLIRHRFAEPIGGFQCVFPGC
Fam108B inh: Fam108B inhibition, counter-screen for RBBP9 inhibitors; 300,000 tested, 0.33% active; AID 1947; inhibition, % at 9.51 µM; recombinant Fam108B, FP-Rh probe fluorescence polarization;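 active = inhibition above the screen mean inhibition plus 3 SD, computed separately per campaign, cut at about 18% in these data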;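 note: inhibitors lower polarization as less probe binds the enzyme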
pPAFAH FP inh: pPAFAH (human) enzyme inhibition; Q13093; recombinant pPAFAH, FP-rhodamine probe fluorescence polarization; inhibition, % at 3.39 µM; 330,000 tested, 1.5% active;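 active = inhibition above the mean inhibition across the screen plus 3 SD, cut at about 25% in these data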;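 note: inhibitors block binding of the rhodamine activity-based probe so polarization drops; 0% = enzyme with DMSO and 100% = wells lacking pPAFAH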
GSTO1 counter: blocks human GSTO1 in RBBP9 counter-screen | recombinant GSTO1, activity-based probe fluorescence polarization | inhibition, % at 5.96 µM | 300,000 tested, 1.1% active | AID 1974;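 active = inhibition above the campaign mean inhibition plus 3 SD, cut at about 35% in these data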;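 note: 0% = GSTO1-1 with DMSO and 100% = wells lacking GSTO1-1 enzyme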
Target sequence (P78417 whole entry, looked up): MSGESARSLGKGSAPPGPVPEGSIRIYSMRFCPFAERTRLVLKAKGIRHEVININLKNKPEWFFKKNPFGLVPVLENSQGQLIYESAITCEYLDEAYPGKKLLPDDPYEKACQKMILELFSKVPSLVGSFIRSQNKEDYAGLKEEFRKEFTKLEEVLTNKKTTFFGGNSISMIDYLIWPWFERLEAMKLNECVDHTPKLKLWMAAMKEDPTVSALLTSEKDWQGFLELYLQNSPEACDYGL
The depositor's hits bear a star.

For CCOc1cc(C=O)ccc1OCCn1c([N+](=O)[O-])cnc1C the results were PAD4 inh -6.4, PME-1 inh 2.1, Fam108B inh 8.8, pPAFAH FP inh 5.4 and GSTO1 counter 7.5.
For CCCn1nnc(NC(=S)NC(=O)/C=C/c2ccco2)n1 the results were PAD4 inh -2.6, PME-1 inh 6.4, Fam108B inh 3.8, pPAFAH FP inh 26.3* and GSTO1 counter 9.7.
Screening CC(=O)c1c(C)[nH]c(C(=O)Nc2nc(-c3ccc(Cl)cc3)cs2)c1C returned PAD4 inh 2.7, PME-1 inh 51.0*, Fam108B inh -5.8, pPAFAH FP inh -8.2 and GSTO1 counter -5.1.
`Cc1nn(CCc2nn[nH]n2)c2nc(-c3ccc(C4CCCCC4)cc3)cc(C(F)(F)F)c12` gave PAD4 inh -4.5, PME-1 inh -14.8, Fam108B inh -13.8, pPAFAH FP inh 27.1* and GSTO1 counter -55.4.
Screening Cc1ccc(NS(=O)(=O)c2ccc(NC(=O)c3ccccc3C(=O)O)cc2)c(C)c1 returned PAD4 inh 2.4, PME-1 inh 0.8, Fam108B inh -0.2, pPAFAH FP inh 33.6* and GSTO1 counter 4.4.
For Cc1cc(C(=O)N/N=C/c2ccc(-c3cccc(Cl)c3Cl)o2)n[nH]1 the results were PAD4 inh 0.7, PME-1 inh -11.8, Fam108B inh -9.9, pPAFAH FP inh 1.2 and GSTO1 counter -8.2.
COc1ccc(S(=O)(=O)Nc2cccc3c2O[C@H](CN(C)Cc2ccc(Oc4ccccc4)cc2)[C@@H](C)CN([C@H](C)CO)C3=O)cc1 was read as PAD4 inh 3.6 and pPAFAH FP inh 25.6*.
`C[C@@H]1C[C@H]2[C@@H]3CCC4=CC(=O)C=C[C@]4(C)[C@@]3(Cl)[C@@H](O)C[C@]2(C)[C@@]1(OC(=O)c1ccco1)C(=O)CCl` gave PAD4 inh -2.6, PME-1 inh -23.7, Fam108B inh -16.9, pPAFAH FP inh -6.0 and GSTO1 counter -1.1.
O=C(O)c1ccc(N/N=C/c2ccc(-c3ccc(Br)cc3)o2)cc1 was read as PAD4 inh -1.6, PME-1 inh 32.9*, Fam108B inh 13.2, pPAFAH FP inh 26.8* and GSTO1 counter 17.7.
Screening COC(=O)CCC[C@H]1CC2(C[C@H](CCCO[Si](C)(C)C(C)(C)C)N1C(=O)OC(C)(C)C)OCCO2 returned PAD4 inh 2.3, PME-1 inh -3.8 and pPAFAH FP inh 4.3.
C=CCOn1c(=O)c(-c2ccc(OC)cc2)[n+]([O-])c2ccccc21 was read as PAD4 inh -1.2, PME-1 inh 14.1, Fam108B inh 3.9, pPAFAH FP inh 32.8* and GSTO1 counter 4.9.
Screening O=C(O)c1cccc(-n2c(O)c(C=C3N=c4ccccc4=N3)sc2=S)c1 returned PAD4 inh -3.6, PME-1 inh -2.3, Fam108B inh -0.6, pPAFAH FP inh 28.8* and GSTO1 counter -20.0.
Screening COc1ccc(Cn2nnc3c(=O)[nH]c(C4CCCN(C(=O)c5ccccc5)C4)nc32)cc1 (centres undefined) returned PAD4 inh -1.4, PME-1 inh 5.5, Fam108B inh 3.4, pPAFAH FP inh 0.6 and GSTO1 counter -1.6.
For COc1cccc(-c2nnc(Nc3nc4c(F)cccc4s3)o2)c1 the results were PAD4 inh -0.1, PME-1 inh 43.8*, Fam108B inh 9.2, pPAFAH FP inh 29.4* and GSTO1 counter 0.1.
For COc1cccc(CNC(=O)CCCc2cn(C)c3ccccc23)c1 the results were PAD4 inh -1.6, PME-1 inh 134.3*, Fam108B inh -1.3, pPAFAH FP inh 2.0 and GSTO1 counter -0.8.
Screening O=C(Nc1ccc(O)cc1)C1CC=CCC1 (centres undefined) returned PAD4 inh 5.3, PME-1 inh 14.3, Fam108B inh 9.1, pPAFAH FP inh 17.1 and GSTO1 counter 37.0*.
Screening Cc1cc(-c2ccc(N=Nc3c(S(=O)(=O)O)cc4cc(S(=O)(=O)O)cc(N)c4c3O)c(C)c2)ccc1N=Nc1c(S(=O)(=O)O)cc2cc(S(=O)(=O)O)cc(N)c2c1O returned PAD4 inh -45.1, PME-1 inh 3.4, Fam108B inh 36.1*, pPAFAH FP inh 53.3* and GSTO1 counter -76.1.
For COc1ccccc1N(C)S(=O)(=O)c1ccc(C)c(C(=O)Nc2nccs2)c1 the results were PAD4 inh -1.0, PME-1 inh 4.3, Fam108B inh -3.1, pPAFAH FP inh 3.7 and GSTO1 counter 4.5.
For C=CCn1c(SCC(=O)c2ccc(Br)cc2)nnc1C(CC(C)C)NC(=O)c1cccs1 (centres undefined) the results were PAD4 inh 1.4, PME-1 inh 0.4, Fam108B inh -5.4, pPAFAH FP inh 0.9 and GSTO1 counter 36.3*.
`Cn1c(=O)oc2cc(S(=O)(=O)NC3CCCCC3)ccc21` gave PAD4 inh 6.6, PME-1 inh -0.8, Fam108B inh 6.3, pPAFAH FP inh 5.9 and GSTO1 counter 13.3.
For O=c1oc2cc(O)ccc2s1 the results were PAD4 inh -3.1, PME-1 inh 4.4, Fam108B inh 0.3, pPAFAH FP inh 1.1 and GSTO1 counter 53.0*.
Screening COc1ccccc1NC(=O)c1cc2ccc(O)cc2o/c1=N\O returned PAD4 inh -0.8, PME-1 inh 27.4*, Fam108B inh 15.7, pPAFAH FP inh 13.7 and GSTO1 counter -9.5.
`O=C(CCCc1ccccc1)Nc1cccnc1` gave PAD4 inh -4.1, PME-1 inh 2.2, Fam108B inh 5.6, pPAFAH FP inh 0.8 and GSTO1 counter -0.3.
O=C(COC(=O)c1ccc(Cl)c(S(=O)(=O)NCc2ccccc2)c1)NC1CC1 was read as PAD4 inh -0.6, PME-1 inh 0.8 and pPAFAH FP inh 13.5.
For Nc1cc(OCC(F)(F)F)cc([N+](=O)[O-])c1 the results were PAD4 inh 0.7, PME-1 inh -3.9, Fam108B inh 7.3, pPAFAH FP inh -2.3 and GSTO1 counter -2.5.
Cc1ccc(NC(=O)c2cc(-c3cc(C)c(C)cc3O)n[nH]2)cc1C was read as PAD4 inh 2.1, PME-1 inh -2.6, Fam108B inh -5.2, pPAFAH FP inh 0.0 and GSTO1 counter -2.7.
`Cn1c(=O)c2c(nc(SCCN3CCOCC3)n2C)n(C)c1=O` gave PAD4 inh -4.4, PME-1 inh -8.9, Fam108B inh -6.0, pPAFAH FP inh -8.7 and GSTO1 counter 1.6.
For COc1ccc(N2CCN(C(=O)CN3C(=O)NC(C)(C4CC4)C3=O)CC2)cc1 (centres undefined) the results were PAD4 inh 0.6, PME-1 inh 6.8 and pPAFAH FP inh -0.3.
COc1ccc(C2=NN(Cc3c(F)cccc3Cl)C(=O)CC2)cc1 was read as PAD4 inh 1.3, PME-1 inh 44.0*, Fam108B inh 1.4, pPAFAH FP inh 2.3 and GSTO1 counter -2.6.
Screening CC(=O)Nc1ccc(NC(=O)C(C)Oc2ccc(Cl)cc2Cl)cc1 (centres undefined) returned PAD4 inh -4.2, PME-1 inh 8.4, Fam108B inh 0.7, pPAFAH FP inh 5.6 and GSTO1 counter 2.5.
Cc1cc(C(=O)CSc2cccc[n+]2[O-])c(C)n1-c1ccc(Br)cc1 was read as PAD4 inh -0.2, PME-1 inh 1.5, Fam108B inh 3.2, pPAFAH FP inh 44.2* and GSTO1 counter 10.0.
